Measurements reported in PubChem BioAssay AID686996 (Broad Institute, 2013).
Several values for one entry are separate records, joined by “and”; a condition that tells them apart may be missing. Identical values can stand only once. In all, about 350,000 compounds went through this assay and about 1,900 (0.54%) were called active.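 The calls were made as follows: active = mean inhibition across replicates at least about 35%, with every replicate also reaching that limit (limit read from the data); inconclusive = only one of the two criteria met; inactive = neither criterion met.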 For the sample, actives were picked, then their nearest neighbours and some compounds at random. More than one record can exist for a structure, and the calls need not agree.

target: Caspase-6 (Homo sapiens) (UniProt P55212); assay: inhibition of CASP6 peptide cleavage – biochemical, VEID-R110 fluorescence, single point, set 2, primary screen (AID 686996); conditions: purified caspase-6, Z-VEID-R110 cleavage fluorescence; at 12.5 µM; stronger effect = higher value;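 also: 0% = median of neutral control wells and 100% = no fluorescence left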
Sequence (P55212 24-179 limits assumed): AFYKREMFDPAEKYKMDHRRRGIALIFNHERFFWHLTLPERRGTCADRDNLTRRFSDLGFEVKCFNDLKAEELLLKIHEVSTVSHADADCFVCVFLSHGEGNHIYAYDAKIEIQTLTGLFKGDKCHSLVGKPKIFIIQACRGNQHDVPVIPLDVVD
Sequence (P55212 194-293 limits assumed): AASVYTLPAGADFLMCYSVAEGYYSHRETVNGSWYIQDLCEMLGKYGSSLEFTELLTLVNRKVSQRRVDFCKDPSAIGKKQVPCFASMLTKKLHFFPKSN

Row | Compound | inhibition
1 | N#C[C@H]1[C@@H](c2ccc(C3=CCCCC3)cc2)[C@@H](CO)N1C(=O)Cc1ccncc1 | 0.643% (inactive)
2 | COc1ccc(NC(=O)N[C@H]2CC[C@@H](CCNS(=O)(=O)c3cccc(Cl)c3)O[C@H]2CO)cc1 | -1.94% (inactive)
3 | C=CC1=C(C(=O)O)N2C(=O)[C@@H](NC(=O)/C(=N/OCC(=O)O)c3csc(N)n3)[C@H]2SC1 | 88.2% (active)
4 | CC=Cc1ccc2n(c1=O)C[C@@H]1[C@@H](CO)[C@H](C(=O)NCCc3ccccc3)N(C(C)=O)[C@H]21 (mixture of isomers) | 61.2% (active)
5 | Cc1cc(/C=C2/SC(=O)N(CC(=O)N3CCCC3)C2=O)c(C)n1C | 1.51% (inactive)
6 | COc1cc(NC(=O)COC(=O)c2ccc([N+](=O)[O-])s2)cc(OC)c1OC | 87.1% (active)
7 | CCOC(=O)c1ccc(NC(=O)c2c(NCc3ccccc3)[nH]c(=O)[nH]c2=O)cc1 | 0.97% (inactive)
8 | C[C@@H]1CN([C@@H](C)CO)C(=O)c2cc(NS(=O)(=O)c3ccc(Cl)cc3)ccc2O[C@H]1CN(C)S(=O)(=O)c1cn(C)cn1 | -0.705% (inactive)
9 | O=C(C[C@H]1CC[C@H]2[C@@H](COC[C@@H](O)CN2CC2CCOCC2)O1)NCc1ccc(Cl)cc1 | -3.23% (inactive)
10 | COc1ccccc1-c1nnc(NC(=O)c2cccc(N3C(=O)CCC3=O)c2)o1 | 6.24% (inactive)
11 | O=C(CN1CCN(S(=O)(=O)c2cc(Cl)ccc2Cl)CC1)c1ccc(O)c(O)c1 | 35.7% (active)
12 | O=C(O)c1cc(S(=O)(=O)Nc2ccc3cn[nH]c3c2)ccc1Br | 43.4% (active)
13 | Cc1ccc(S(=O)(=O)Nc2ccc3c(c2)C(=O)N(C)[C@H]2CC[C@H](CC(=O)O)O[C@H]2CO3)cc1 | 0.009% (inactive)
14 | C[C@@H](O)C#Cc1cnc2c(c1)C(=O)N([C@@H](C)CO)C[C@H](C)[C@@H](CN(C)CC1CCCCC1)O2 | 2.32% (inactive)
15 | CO/N=C(\C(=O)N[C@@H]1C(=O)N2C(C(=O)O)=C(COC(C)=O)CS[C@H]12)c1csc(N)n1 (stereo in doubt) | 13.9% (inactive) and 5.09% (inactive) and 37.7% (active)
16 | COc1c(O)cc2oc(-c3ccc(O)c(O)c3)cc(=O)c2c1O | 39.1% (active)
17 | C[C@H](CO)N1C[C@H](C)[C@H](CN(C)CC2CCCC2)Oc2ncc(Br)cc2C1=O | 0.088% (inactive)
18 | Cc1oc2c(c1C(=O)N1CCOCC1)C(=O)c1ccccc1C2=O | 62.8% (active)
19 | CCN1[C@@H]2Cn3c(ccc(C4=CCCCC4)c3=O)[C@H]1[C@@H](C(=O)N1CCCCC1)[C@@H]2CO | 1.04% (inactive)
20 | COc1ccc(NC(=O)N(C)C[C@H]2OCCCC[C@H](C)Oc3ccc(NS(C)(=O)=O)cc3C(=O)N([C@H](C)CO)C[C@@H]2C)cc1 | -0.91% (inactive)
21 | O=C(Nc1ccc2c(c1)OCCO2)c1ccoc1 | 0.545% (inactive)
22 | O=C(CSc1nc(O)c(Cc2ccccc2)c(=O)[nH]1)Nc1nc2c(s1)CCCC2 | 9.11% (inactive)

Row | Compound | inhibition
23 | CC=Cc1ccc2n(c1=O)C[C@@H]1[C@@H](CO)[C@H](C(=O)N(C)C)[C@H]2N1CCc1ccccc1 (mixture of isomers) | -1.44% (inactive)
24 | COc1ccc(NS(=O)(=O)c2ccc(Oc3c(C#N)cccc3C#N)cc2)cc1 | -1.42% (inactive)
25 | COCC(=O)N1[C@@H](CO)[C@H](c2ccccc2)C12CN(C(=O)NC1CCCCC1)C2 | -0.716% (inactive)
26 | CCC(=O)N(C)C[C@@H]1Oc2cc(C#CCN(C)C)ccc2S(=O)(=O)N([C@H](C)CO)C[C@H]1C | -0.78% (inactive)
27 | CN(C)C(=O)c1ccc(-c2ccccc2[C@H]2[C@@H](CO)N(C(=O)C3CCCCC3)[C@H]2C#N)cc1 | -0.604% (inactive)
28 | O=C(c1cccc(F)c1)N1CC(=O)N2[C@H](C1)[C@@H](c1ccc(C#Cc3ccc(F)cc3)cc1)[C@@H]2CO | 1.71% (inactive)
29 | CCOC(=O)c1ccc(Nc2cc3ccccc3c(=O)[nH]2)cc1 | 87.8% (active)
30 | COc1cccc(NC(=O)Nc2ccc3c(c2)C(=O)N(C)[C@@H]2CC[C@@H](CC(=O)NCCc4ccccc4)O[C@H]2CO3)c1 | 1.41% (inactive)
31 | CN(c1ccccc1)S(=O)(=O)c1cccc(NC(=O)Cc2ccc(Cl)cc2)c1 | -0.727% (inactive)
32 | O=C(NC(=O)N1CCOCC1)c1ccccc1 | -0.559% (inactive)
33 | COc1ccccc1CCC(=O)OCC(=O)N1CCN(S(=O)(=O)c2ccc(C)cc2C)CC1 | 0.558% (inactive)
34 | C[C@H](CO)N1C[C@H](C)[C@@H](CN(C)Cc2cccc(F)c2)Oc2cc(C#CC3CC3)ccc2S1(=O)=O | 0.411% (inactive)
35 | C[C@@H]1CCCCO[C@@H](CN(C)S(=O)(=O)c2ccccc2)[C@@H](C)CN([C@@H](C)CO)C(=O)c2cc(NS(=O)(=O)c3cn(C)cn3)ccc2O1 | 2.27% (inactive)
36 | COc1ccc2c3c(n(C)c2c1)[C@H](CO)N(CC1CCCCC1)CC31CCN(Cc2nccs2)CC1 | -2.93% (inactive)
37 | COc1ccc(NC(=O)c2sc(=O)n(Cc3ccc(S(=O)(=O)N(C)C)cc3)c2C)cc1 | -0.522% (inactive)
38 | COc1ccc(S(=O)(=O)Nc2ccc3c(c2)CC(=O)N([C@@H](C)CO)C[C@@H](C)[C@@H](CN(C)Cc2ccc(C(=O)Nc4ccccc4N)cc2)O3)cc1 | -1.35% (inactive)
39 | COc1ccc2nc(-c3ccccn3)ccc2c1 | -1.05% (inactive)
40 | COc1ccc(CN(C)C[C@@H]2Oc3ccc(NC(=O)Nc4ccc(F)cc4)cc3CC(=O)N([C@@H](C)CO)C[C@H]2C)cc1 | 3.48% (inactive)
41 | CC(C)n1ncc2c(C(=O)NCc3ccccc3CN(C)C)cc(C3CC3)nc21 | -1.64% (inactive)
42 | COc1ccc(S(=O)(=O)Nc2ccc3cn[nH]c3c2)cc1[N+](=O)[O-] | 9.88% (inactive)
43 | COC(=O)C[C@@H]1CC[C@@H]2[C@@H](COc3ccc(NC(=O)C4CCOCC4)cc3C(=O)N2C)O1 | -2.32% (inactive)
